Values without a mark were called inactive. Results filed as inconclusive are left out. Where a call stands in place of a potency, no number is given. Calls of active or inactive are those of the source. Calls follow the shape of the dose curve; as a rule, active = well fitted curve in the direction sought with a large enough effect in the repeat runs; inconclusive = weak or mixed curves; inactive = no such curve, though single readings can be large; an effect the other way counts as inactive or inconclusive.
Columns and labels:
[1] = qHTS RealTime-Glo MT Cell Viability Assay in HepG2 cells - 40 hour (AID 1224870); also: nearly all actives have a fitted effect of over 50% in size
Procedure, shortened: (§1)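 HepG2 cells (600/well) mixed with RealTime-Glo MT reagent, settled 5 h at 37 C/5% CO2 before compound addition. Nonlytic NanoLuc luminescence from viable-cell prosubstrate reduction read repeatedly during 40 h treatment at 37 C.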

[2] = A CellTox Green Cytotoxicity Assay to monitor cytotoxicity in HEK293 cells - 40 hour (AID 1224871); also: nearly all actives have a fitted effect of over 45% in size
Procedure, shortened: (§2)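 Each value comes from one timepoint of a single continuous run in which HEK293 cells with CellTox Green were exposed to compound for up to 40 h at 37 C, dye fluorescence rising with cell death.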

[3] = qHTS RealTime-Glo MT Cell Viability Assay in HEK293 cells - 16 hour (AID 1224872); also: nearly all actives have a fitted effect of over 50% in size; also: potency is read from the fitted curve at half-maximal effect; as to activity change, negative = cytotoxicity: top concentration of the series differs between compounds
Procedure, shortened: (§3)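 Assay medium contained NanoLuc luciferase plus cell-permeant prosubstrate, added with HEK293 cells at 600 cells/well. After 5 h at 37 C/5% CO2 compounds were added; plates stayed at 37 C for 40 h with serial luminescence reads.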

[4] = qHTS RealTime-Glo MT Cell Viability Assay in HepG2 cells - 8 hour (AID 1224873); also: nearly all actives have a fitted effect of over 55% in size
Procedure, shortened: as §1

[5] = qHTS RealTime-Glo MT Cell Viability Assay in HEK293 cells - 40 hour (AID 1224874); settings: RealTime-Glo luminescence; max response: hits give low values; also: nearly all actives have a fitted effect of over 50% in size; also: potency is read from the fitted curve at half-maximal effect
Procedure, shortened: (§4)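 qHTS format; HEK293 cells with NanoLuc/prosubstrate reagent, 37 C/5% CO2 for 5 h pre-dosing; compounds 23 nL in DMSO; luminescence at each time point reflects viable cells.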

[6] = A CellTox Green Cytotoxicity Assay to monitor cytotoxicity in HEK293 cells - 24 hour (AID 1224875); also: series mostly up to about 77 µM; nearly all actives have a fitted effect of over 45% in size
Procedure, shortened: as §2

[7] = A CellTox Green Cytotoxicity Assay to monitor cytotoxicity in HepG2 cells - 16 hour (AID 1224876); also: nearly all actives have a fitted effect of over 45% in size
Procedure, shortened: (§5)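 Continuous culture of HepG2 cells with a membrane-impermeant DNA dye; rising fluorescence marks dead cells. Compound exposure lasted up to 40 h at 37 C, with reads every 8 h from 0 h.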

[8] = qHTS RealTime-Glo MT Cell Viability Assay in HepG2 cells - 32 hour (AID 1224877); also: nearly all actives have a fitted effect of over 55% in size
Procedure, shortened: (§6)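 qHTS, HepG2, 600 cells/well, RealTime-Glo (NanoLuc + prosubstrate) added with cells; 5 h preincubation; DMSO compound addition; 37 C; luminescence at 0/8/16/24/32/40 h.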

[9] = A CellTox Green Cytotoxicity Assay to monitor cytotoxicity in HepG2 cells - 24 hour (AID 1224878); also: nearly all actives have a fitted effect of over 45% in size
Procedure, shortened: as §5

[10] = A CellTox Green Cytotoxicity Assay to monitor cytotoxicity in HepG2 cells - 40 hour (AID 1224879); also: nearly all actives have a fitted effect of over 40% in size
Procedure, shortened: as §5

[11] = qHTS RealTime-Glo MT Cell Viability Assay in HEK293 cells - 0 hour (AID 1224880)
Procedure, shortened: as §4

[12] = A CellTox Green Cytotoxicity Assay to monitor cytotoxicity in HEK293 cells - 32 hour (AID 1224881); also: nearly all actives have a fitted effect of over 40% in size
Procedure, shortened: as §2

[13] = A CellTox Green Cytotoxicity Assay to monitor cytotoxicity in HepG2 cells - 0 hour (AID 1224882); also: nearly all actives have a fitted effect of over 35% in size
Procedure, shortened: as §5

[14] = A CellTox Green Cytotoxicity Assay to monitor cytotoxicity in HepG2 cells - 32 hour (AID 1224883); also: nearly all actives have a fitted effect of over 50% in size
Procedure, shortened: as §5

[15] = A CellTox Green Cytotoxicity Assay to monitor cytotoxicity in HEK293 cells - 8 hour (AID 1224884); also: nearly all actives have a fitted effect of over 35% in size
Procedure, shortened: as §2

[16] = qHTS RealTime-Glo MT Cell Viability Assay in HepG2 cells - 16 hour (AID 1224885); also: nearly all actives have a fitted effect of over 50% in size
Procedure, shortened: as §6

[17] = qHTS RealTime-Glo MT Cell Viability Assay in HEK293 cells - 24 hour (AID 1224886); also: nearly all actives have a fitted effect of over 50% in size; also: potency is read from the fitted curve at half-maximal effect; as to activity change, negative = cytotoxicity: top concentration of the series differs between compounds
Procedure, shortened: as §3

[18] = qHTS RealTime-Glo MT Cell Viability Assay in HEK293 cells - 8 hour (AID 1224887)
Procedure, shortened: as §4

[19] = A CellTox Green Cytotoxicity Assay to monitor cytotoxicity in HEK293 cells - 16 hour (AID 1224888); also: nearly all actives have a fitted effect of over 35% in size
Procedure, shortened: as §2

[20] = qHTS RealTime-Glo MT Cell Viability Assay in HepG2 cells - 0 hour (AID 1224889); also: nearly all actives have a fitted effect of over 50% in size
Procedure, shortened: as §6

SMILES: CC(=O)Nc1ccccc1C
- Potency [1]: inactive
- Potency [2]: inactive
- Potency [3]: inactive
- Potency [4]: inactive
- max response [5]: 1.18%
- Potency [6]: inactive
- Potency [7]: inactive
- Potency [8]: inactive
- Potency [9]: inactive
- Potency [10]: inactive
- Potency [11]: inactive
- Potency [12]: inactive
- Potency [13]: inactive
- Potency [14]: inactive
- Potency [15]: inactive
- Potency [16]: inactive
- Potency [17]: inactive
- Potency [18]: inactive
- Potency [19]: inactive
- Potency [20]: inactive

SMILES: CN(C(=O)C(Cl)Cl)c1ccc(OC(=O)c2ccco2)cc1
- Potency [1]: inactive
- Potency [2]: inactive
- Potency [3]: inactive
- Potency [4]: inactive
- max response [5]: -3.14%
- Potency [6]: inactive
- Potency [7]: inactive
- Potency [8]: inactive
- Potency [9]: inactive
- Potency [10]: inactive
- Potency [11]: inactive
- Potency [12]: inactive
- Potency [13]: inactive
- Potency [14]: inactive
- Potency [15]: inactive
- Potency [16]: inactive
- Potency [17]: inactive
- Potency [18]: inactive
- Potency [19]: inactive
- Potency [20]: inactive

SMILES: CCN(CC)CCNC(=O)c1ccc(NC(C)=O)cc1
- Potency [1]: inactive
- Potency [2]: inactive
- Potency [3]: inactive
- Potency [4]: inactive
- max response [5]: -0.786%
- Potency [6]: inactive
- Potency [7]: inactive
- Potency [8]: inactive
- Potency [9]: inactive
- Potency [10]: inactive
- Potency [11]: inactive
- Potency [12]: inactive
- Potency [13]: inactive
- Potency [14]: inactive
- Potency [15]: inactive
- Potency [16]: inactive
- Potency [17]: inactive
- Potency [19]: inactive
- Potency [20]: inactive

SMILES: CCCC(=O)O[C@]1(C(=O)COC(=O)CC)CC[C@H]2[C@@H]3CCC4=CC(=O)CC[C@]4(C)[C@H]3[C@@H](O)C[C@@]21C
- activity change, negative = cytotoxic [1]: -0.605% [at 15.8 µM]
- cytotoxicity increase [2]: -16.6% [at 15.8 µM]
- activity change, negative = cytotoxicity [3]: 5.42% [at 15.8 µM]
- viability change, negative = cytotoxic [4]: 4.81% [at 15.8 µM]
- max response [5]: 4.99%
- activity change [6]: -15.7% [at 15.8 µM, hits give high values]
- cytotoxicity increase [7]: -6.66% [at 15.8 µM]
- activity change, negative = cytotoxic [8]: 2.32% [at 15.8 µM]
- cytotoxicity [9]: -8.51% [at 15.8 µM]
- cytotoxicity increase [10]: -7.71% [at 15.8 µM]
- activity change, negative = cytotoxicity [11]: 0.536% [at 15.8 µM]
- cytotoxicity increase [12]: -18.3% [at 15.8 µM]
- cytotoxicity [13]: -8.79% [at 15.8 µM]
- cytotoxicity increase [14]: -8.25% [at 15.8 µM]
- cytotoxicity increase [15]: -4.08% [at 15.8 µM]
- activity change, negative = cytotoxic [16]: 1.6% [at 15.8 µM]
- activity change, negative = cytotoxicity [17]: 2.56% [at 15.8 µM]
- activity change, negative = cytotoxicity [18]: 0.511% [at 15.8 µM]
- activity change [19]: -13.4% [at 15.8 µM, hits give high values]
- activity change, negative = cytotoxicity [20]: -13.7% [at 15.8 µM]

SMILES: CCC(C(=O)OCCOCCN(CC)CC)c1ccccc1 (stereo not given)
- Potency [1]: inactive
- Potency [2]: inactive
- Potency [3]: inactive
- Potency [4]: inactive
- max response [5]: 4.17%
- Potency [6]: inactive
- Potency [7]: inactive
- Potency [8]: inactive
- Potency [9]: inactive
- Potency [10]: inactive
- Potency [11]: inactive
- Potency [12]: inactive
- Potency [13]: inactive
- Potency [14]: inactive
- Potency [15]: inactive
- Potency [16]: inactive
- Potency [17]: inactive
- Potency [18]: inactive
- Potency [19]: inactive
- Potency [20]: inactive

SMILES: O=C(/C=C/c1ccccc1)OCCCc1ccccc1
- Potency [1]: inactive
- Potency [2]: inactive
- Potency [3]: inactive
- Potency [4]: inactive
- max response [5]: -1.1%
- Potency [6]: inactive
- Potency [7]: inactive
- Potency [8]: inactive
- Potency [9]: inactive
- Potency [10]: inactive
- Potency [11]: inactive
- Potency [12]: inactive
- Potency [13]: inactive
- Potency [14]: inactive
- Potency [15]: inactive
- Potency [16]: inactive
- Potency [17]: inactive
- Potency [18]: inactive
- Potency [19]: inactive

SMILES: CCCCCCCC/C=C\CCCCCCCC(=O)OC
- Potency [1]: inactive
- Potency [2]: inactive
- Potency [3]: inactive
- Potency [4]: inactive
- max response [5]: 5.42%
- Potency [6]: inactive
- Potency [7]: inactive
- Potency [8]: inactive
- Potency [9]: inactive
- Potency [10]: inactive
- Potency [11]: inactive
- Potency [12]: inactive
- Potency [13]: inactive
- Potency [14]: inactive
- Potency [15]: inactive
- Potency [16]: inactive
- Potency [17]: inactive
- Potency [18]: inactive
- Potency [19]: inactive
- Potency [20]: inactive

SMILES: Cc1ccnc2ccccc12
- Potency [1]: inactive
- Potency [2]: inactive
- Potency [3]: inactive
- Potency [4]: inactive
- max response [5]: 6.48%
- Potency [6]: inactive
- Potency [7]: inactive
- Potency [8]: inactive
- Potency [9]: inactive
- Potency [10]: inactive
- Potency [11]: inactive
- Potency [12]: inactive
- Potency [13]: inactive
- Potency [14]: inactive
- Potency [15]: inactive
- Potency [16]: inactive
- Potency [17]: inactive
- Potency [18]: inactive
- Potency [19]: inactive
- Potency [20]: inactive

SMILES: O=S(=O)(c1ccccc1)c1ccc(Cl)cc1
- Potency [1]: inactive
- Potency [2]: inactive
- Potency [3]: inactive
- Potency [4]: inactive
- max response [5]: -0.98%
- Potency [6]: inactive
- Potency [7]: inactive
- Potency [8]: inactive
- Potency [9]: inactive
- Potency [10]: inactive
- Potency [11]: inactive
- Potency [12]: inactive
- Potency [13]: inactive
- Potency [14]: inactive
- Potency [15]: inactive
- Potency [16]: inactive
- Potency [17]: inactive
- Potency [18]: inactive
- Potency [19]: inactive
- Potency [20]: inactive

SMILES: CCCCOC(=O)CCS
- Potency [1]: inactive
- Potency [2]: inactive
- Potency [3]: inactive
- Potency [4]: inactive
- max response [5]: 5.96%
- Potency [6]: inactive
- Potency [7]: inactive
- Potency [8]: inactive
- Potency [9]: inactive
- Potency [10]: inactive
- Potency [11]: inactive
- Potency [12]: inactive
- Potency [13]: inactive
- Potency [14]: inactive
- Potency [15]: inactive
- Potency [16]: inactive
- Potency [17]: inactive
- Potency [18]: inactive
- Potency [19]: inactive
- Potency [20]: inactive

SMILES: COCCOC
- Potency [1]: inactive
- Potency [2]: inactive
- Potency [3]: 932 nM (active)
- Potency [4]: inactive
- Potency [5]: 830 nM (active)
- Potency [6]: inactive
- Potency [7]: inactive
- Potency [8]: inactive
- Potency [9]: inactive
- Potency [10]: inactive
- Potency [11]: inactive
- Potency [12]: inactive
- Potency [13]: inactive
- Potency [14]: inactive
- Potency [15]: inactive
- Potency [16]: inactive
- Potency [17]: 740 nM (active)
- Potency [19]: inactive
- Potency [20]: inactive

SMILES: Cc1cc(OI)c(C(C)C)cc1-c1cc(C(C)C)c(OI)cc1C
- Potency [1]: inactive
- Potency [2]: inactive
- Potency [3]: inactive
- Potency [4]: inactive
- max response [5]: -0.141%
- Potency [6]: inactive
- Potency [7]: inactive
- Potency [8]: inactive
- Potency [9]: inactive
- Potency [10]: inactive
- Potency [11]: inactive
- Potency [12]: inactive
- Potency [13]: inactive
- Potency [14]: inactive
- Potency [15]: inactive
- Potency [16]: inactive
- Potency [17]: inactive
- Potency [19]: inactive
